According to PubChem BioAssay AID624116 (National Center for Advancing Translational Sciences (NCATS), 2012):
Records with an inconclusive call do not appear. Active and inactive are the calls of the source. The call rests on the fitted dose curve; in most records, active means well fitted activation curve with a large enough effect; inconclusive means small, poorly fitted or top-dose-only effect; inactive means no such curve, though single readings can be large or run the other way.

assay: qHTS Assay for Rab9 Promoter Activators: Hit Validation Using Renilla Luciferase Read-Out for Rab9; settings: Huh7 Rab9 promoter Renilla luciferase reporter, 24 h; series mostly up to 76.9 µM
From the text: Niemann Pick Type C (NPC) is a rare neurodegenerative lipidosis that is characterized by lipid storage in the endosomal/lysosomal system. Treatment modalities for this devastating disease are currently non-existent due to the severe obstacles associated with accessing the central nervous system with proteins or genes. The majority of mutations causing NPC disease are missense mutations that are distributed throughout the length of the NPC1 protein, with the most prevalent being the I1061T allele. Although NPC1 mutant proteins may be functional, they are typically trapped in the ER due to misfolding. […] We have developed and optimized a cell based renilla luciferase reporter assay in 1536 well format for the identification of up-regulators of the mutant Rab9 promoter. This assay presents data on the validation of hits from the primary screen, which used a firefly luciferase read-out. NIH Chemical Genomics Center [NCGC] NIH Molecular Libraries Probe Production centers Network [MLPCN] MLPCN Grant: MH089375 Assay Submitter (PI): Yiannis A. Ioannou
Huh7 cells stably expressing NPC promoter-luciferase will be seeded at 1,500 cells/well in 5 uL in 1,536-well white opaque plates with 23 nL/well of compound in DMSO solution. The assay plates will be incubated at 37 deg C for 24 hours, after which 3 uL/well BriteLite plus luciferase detection reagent mixture (Perkin Elmer) will be added. Luminescence signal will be measured in a ViewLux plate reader (Perkin Elmer) after a 10 minute incubation at the room temperature.

Potency, inactive:
O=C(NCCSCc1c(F)cccc1Cl)c1ccc(CN2CCOCC2)cc1, COc1ccc(-c2noc(N3CCCC(C(=O)Nc4ccccc4F)C3)n2)cc1 (stereo not given), Cc1[nH]n(-c2cccc3ccccc23)c(=O)c1/C=N/c1sc2c(c1C#N)CCC2, COc1ccc(S(=O)(=O)NC(C(=O)NCCc2ccccn2)C(C)C)cc1 (stereo not given), O=C(CSc1nnc(-c2ccccc2)o1)Nc1ccccc1F, CCOC(=O)CSc1nc2cc(C)ccc2cc1C#N, Cc1nc2sc(C(=O)OC(C)C)c(N)c2c(C)c1C, O=C(O)CSc1nnc(-c2ccncc2)n1CCc1ccccc1, CC(=O)NC(CCCN1C(=O)c2ccccc2C1=O)c1nnn(C)n1 (stereo not given), C=CCc1ccc(OCCOCCNCCOC)c(OC)c1, CCOC(=O)CSc1nc2cc3c(cc2cc1C#N)OCO3, Cc1cccc(NC(=O)CSc2nc3ccccc3o2)c1, CC(=O)Nc1nnc(SCC(=O)NCCOc2ccccc2)s1, Cc1ccc(C#N)c(SCC(=O)Nc2nccs2)n1, Cc1ccc2nc(NC(=O)CCn3cccc3)sc2c1, S=C1NCN(CCc2ccccc2)CN1Cc1ccccc1, CC(=O)c1cccc(NC(=O)N2CCOCC2)c1, CCN(CC)S(=O)(=O)c1ccc(NCc2ccccn2)nc1, Cc1ccc(N=Cc2sc(O)c3ccccc23)c(C)c1, CCOC(=O)c1csc(COc2ccc(OC)cc2)n1, Cc1noc(/C=C/N(C)C)c1S(=O)(=O)N1CCCC(C(=O)N2CCCCC2)C1 (stereo not given), CCOc1ccc(CNC(=O)C2CCCN(S(C)(=O)=O)C2)cc1OC (stereo not given), CC1CC(C)CN(CC(=O)N2CCOCC2)C1 (stereo not given), Cc1ccc(NC(=O)COC(=O)C2C3CC4OC(=O)C2C4C3)cc1Cl (stereo not given), Cc1ccc(NC(=O)c2ncc(Cl)c(Cl)c2Cl)cc1C, Nc1c(N(CCO)C(=O)/C=C/c2ccco2)c(=O)[nH]c(=O)n1Cc1ccccc1, COc1ccccc1NC(=S)NCc1ccc(Cl)cc1, CCCCn1c(Nc2ccc(OC)cc2)nc2ccccc21, O=C(CSc1nnc(-c2csc3c2CCCC3)o1)Nc1ccccc1, CC(C)(C)NC(=S)NNC(=O)c1ccc2ncccc2c1, CCOC(=O)c1ccc(-c2nnc(-c3ccc(Cl)cc3Cl)o2)cc1, COc1cccc(NC(=O)CN2C(=O)CSc3ccc(S(=O)(=O)N4CCC(C)CC4)cc32)c1, COC(=O)c1sccc1NC(=S)OC, O=C(c1cccc(Oc2ccc([N+](=O)[O-])cc2)c1)N1CCOCC1, O=C(NNC(=O)C1COc2ccccc2O1)c1ccccc1O (stereo not given), COCCSc1ncnc2c1oc1nc3c(cc12)COC(C)(C)C3, CC(=O)Nc1ccc(NC(=O)COc2ncnc3ccccc23)cc1, CCC(=O)N1c2ccccc2NC2=C(C(=O)CCC2)C1c1ccc(N(C)C)cc1 (stereo not given), O=C(COC(=O)c1ccc(-c2nnc(-c3ccccc3)o2)cc1)c1ccccc1, COc1ccccc1CNC(=O)COc1ccc(C)cc1
